Screening results deposited in PubChem BioAssay by National Center for Advancing Translational Sciences (NCATS).
BLM helicase inh = inhibitors of human Bloom syndrome helicase BLM | recombinant BLM DNA unwinding, fluorescence dequenching | Potency, µM (series often up to 56.1 µM), without a hit: top-dose activity change, negative = inhibition, usual class: inhibitors | 350,000 compounds, 0.2% hits;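 also: plate controls were vehicle for no effect and no enzyme for full effect; nearly all actives have a fitted effect of over 35% in size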
TDP1 block = TDP1 (human) enzyme inhibition. Q9NUW8. recombinant TDP1, AlphaScreen DNA substrate cleavage. Potency, µM (titrated, usually from 130 µM), inactives show at the top dose activity change, negative = inhibition, most hits filed as inhibitors. 350,000 compounds, 0.28% hits. AID 485290; also: nearly all actives have a fitted effect of over 40% in size
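Here, a 5' biotin and 3' phosphotyrosine-FITC DNA oligonucleotide reports Tdp1 activity: intact substrate bridges AlphaScreen beads, while cleavage leaves a 3' phosphate and drops signal. All incubations at room temperature.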
L3MBTL1 inh = L3MBTL1 (human) inhibition; Q9Y468; AlphaScreen L3MBTL1–H3K9me1 peptide binding; Potency, µM (titrated, usually from 57.1 µM), inactives show at the top dose activity, negative = inhibition, hits mostly inhibitors; 230,000 compounds, 0.66% hits; AID 485360; also: nearly all actives have a fitted effect of over 60% in size
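Read-out is AlphaScreen signal from streptavidin donor and nickel chelate acceptor beads (10 ug/mL final each) bridging L3MBTL1 (50 nM) and biotinylated K9-monomethylated H3(1-15) peptide (75 nM), after 30 min compound exposure at room temperature.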
APE1 inh = inhibitors of human APE1 endonuclease; 350,000 compounds, 0.35% hits; recombinant APE1, TAMRA/BHQ-2 abasic DNA cleavage fluorescence; Potency, µM (series often up to 65.8 µM), without a hit: at the highest dose activity change, negative = inhibition, usual class: inhibitors;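 also: plate controls were vehicle for no effect and reference inhibitor for full effect; nearly all actives have a fitted effect of over 55% in size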
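APE1 at 0.75 nM final was preincubated with compound 15 min at room temperature, then 50 nM double-stranded THF abasic-site substrate (5'-TAMRA/3'-BHQ-2) was added. Fluorescence (ex 525/em 598 nm) was read kinetically; third-minus-first read gave activity.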
KDM4E inh = JMJD2E (human) inhibition | B2RXH2 | JMJD2E catalytic domain, FDH-coupled NADH fluorescence (FDH is formaldehyde dehydrogenase) | 230,000 compounds, 1.6% hits | Potency, µM (titrated, usually from 57.1 µM), inactives show at the top dose activity change, negative = inhibition, actives largely listed as inhibitors; active = well fitted inhibition curve with a large enough effect, not every such curve was filed as active; inconclusive = small, poorly fitted or top-dose-only effect, or another doubt; inactive = no such curve, though single readings can be large or run the other way;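 also: 0% = wells with enzyme and -100% = buffer wells without enzyme; nearly all actives have a fitted effect of over 50% in size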
RECQ1 helicase = blocks DNA unwinding by human RECQ1; RECQ1 DNA unwinding, red fluorescence kinetic read; Potency, µM (titrated, usually from 57.3 µM), for the others: at the highest dose activity, negative = inhibition, usual class: inhibitors; 240,000 compounds, 0.54% hits;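 also: plate controls were vehicle for no effect and no enzyme for full effect; nearly all actives have a fitted effect of over 30% in size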
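RECQ1T1 50 nM; forked duplex (20 bp + 30-nt ss tails) 200 nM, ATP 2 mM final; pH 8.0, 2 mM MgCl2, 2.5 ug/ml poly(dI-dC); 15 min compound preincubation; discontinuous kinetic read over 2 h at RT.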
* marks the source's active call; other numbers are inactive results; i = inactive; ? = inconclusive; / = no result given; ! = repeats disagree; [ ] = dose if it differs, or a comment. Only a selection was taken, and hits are over-represented in it overall. Unless noted, calls follow the shape of the dose curve; as a rule, active = well fitted curve in the direction sought with a large enough effect; inconclusive = small, poorly fitted or top-dose-only effect, or another doubt; inactive = no such curve, though single readings can be large; an effect the other way counts as inactive or inconclusive. Unless noted, % is scaled to controls: 0 for no effect and ±100 for the full control effect; potency is read from the fitted curve at half-maximal effect.

SMILES	BLM helicase inh	TDP1 block	L3MBTL1 inh	APE1 inh	KDM4E inh	RECQ1 helicase
COc1ccc(CCNC(=O)c2nc(SCc3ccccc3F)ncc2Cl)cc1OC	-7.5%	7.0%	/	/	/	/
CC(C)(C)N[S+](=O)([O-])c1cccc(-c2nnc(SCC(=O)Nc3ccc(C(=O)O)cc3)n2-c2ccccc2)c1	/	/	/	8.2%	/	/
CN1CCc2c(c3cnc4cc(Cl)ccc4c3n2C)C1	/	-1.8%	/	/	/	/
O=c1c(O)c(-c2ccc(O)c(O)c2)oc2c(OC3OC(CO)C(O)C(O)C3O)c(O)cc(O)c12 (centres undefined)	-9.5%	9.0%[56.1 µM]	/	12.1%	1.8%	14.9%
CC1=C(/C=C/C(C)=C\C=C\C(C)=C\C(=O)O)C(C)(C)CCC1	3.2%	11.0%	/	-2.3%	11.5%	7.0%
Cc1cc(/C=C(\C#N)C(=O)Nc2ccccc2)c(C)n1-c1ccc2c(c1)OCO2	-7.1%	3.2%	-6.1%	-3.7%	25.1µM*	-12.9%
Cc1ccc(NC(=O)N2CCC(CN3CCCCCC3)CC2)c(Cl)c1	-2.3%	2.5%	/	/	/	/
COc1ccc(O)c(C(=O)c2cc(SCC(=O)O)c3nc4sc5c(c4c(=O)n3c2)CCCC5)c1	22.4µM*	/	/	?	?	i
CC(=O)Nc1ccc2c(c1)OCCO2	1.4%	-1.9%	-0.5%	-0.7%	5.4%	-0.7%
O=C(O)c1ccc(OCc2cn3ccccc3n2)cc1	-1.3%	/	/	-8.2%	?	i
C=C1C=C(C(F)F)n2ncc(C(=O)Nc3ccccc3OCC)c2N1	/	/	/	58.4%	/	/
Cc1ccc(-c2csc3ncn(CC#N)c(=O)c23)cc1	-16.7%	2.4%	-12.6%	1.6%	-1.3%	i
O=C1N/C(=N\S(=O)(=O)c2ccccc2)S/C1=C\c1cc([N+](=O)[O-])ccc1O	0.8%	10.9%	/	20.4%	/	/
CCCCN(C)C1=CC2=CC(=C(C#N)C#N)CCC2CC1 (centres undefined)	12.6µM*	5.5%	6.0%	6.0%	0.3%	14.1µM*
O=C(N=Nc1c(O)[nH]c2ccc([N+](=O)[O-])cc12)c1cc(-c2ccccc2Cl)nc2ccccc12	3.98µM*	5.5%	-9.4%	5.2%	20.7%	3.2%
Cc1cc(NS(=O)(=O)c2ccc(NC(=O)Cc3cccs3)cc2)no1	-2.8%	2.2%	?	-5.1%	-4.8%	18.9%
CC1=C(C#N)C(=O)NC(=O)/C1=C\c1ccc(-c2ccc(C)cc2[N+](=O)[O-])o1	-19.4%	1.6%	25.1µM*	?	?	-14.5%
COc1ccc(CSCC(=O)N/N=C/c2ccccc2O)cc1	-7.3%	8.1%	2.0%	-12.0%	31.6µM*	i
O=C(CSc1nc2nc(-c3cccs3)cc(C(F)(F)F)c2c(=O)[nH]1)Nc1ccc(F)c(F)c1	?	-3.6%	28.2µM*	?	?	-23.4%
CC(=O)NC1CCCN(O)C(=O)/C=C(\C)CCOC(=O)C(NC(C)=O)CCCN(O)C(=O)/C=C(\C)CCOC(=O)C(NC(C)=O)CCCN(O)C(=O)/C=C(\C)CCOC1=O (centres undefined)	-1.4%	7.7%	25.8%	-2.4%	7.94µM*	-6.0%
Cc1c(P(=S)(c2ccccc2)c2ccccc2)c2ccccc2n1C(=O)NCc1ccccc1	/	1.3%	/	/	/	/
Cc1ccc(/C(N)=N/OC(=O)CCCc2ccccc2)cc1	-2.3%	50.1µM*	/	12.2%	/	/
Cc1ccsc1CNc1ncnc2ccc(-c3c(C)noc3C)cc12	-6.0%	-1.4%	-0.3%	?	/	-5.1%
COc1cccc(/C=N/NC(=O)c2ccc(=O)n(C)c2)c1O	-3.3%	8.2%	-6.4%	-5.3%	11.2µM*	-3.2%
COCCCNC(=S)N/N=C/c1ccc(O)cc1	-7.9%	5.7%	-2.7%	0.6%	-16.4%	-15.0%
SMILES	BLM helicase inh	TDP1 block	L3MBTL1 inh	APE1 inh	KDM4E inh	RECQ1 helicase
O=c1cc(-c2ccccc2)oc2cc(O[C@@H]3O[C@H](CO)[C@@H](O)[C@H](O)[C@H]3O)c(O)c(O)c12	1.8%	/	/	?	12.6µM*	0.2%
O=C(CCCc1ccccc1)NC1CC(=O)N(c2ccc(F)cc2)C1 (centres undefined)	1.8%	0.0%	/	/	/	/
O=C(Nc1cccc(C(F)(F)F)c1)Oc1ccc(Cl)c2cccnc12	-7.5%	7.6%	25.1µM*	2.6%	?	i
Cc1ccc(Cc2nc3ccccc3nc2SCC(=O)Nc2ccc3c(c2)OCO3)cc1	-0.7%	2.7%	/	/	/	/
CC(/C=C/C=C(C)/C=C/C(=O)O)=C\C=C\C=C(C)\C=C\C=C(C)\C=C\C(=O)O	/	2.82µM*	/	2.51µM*	/	11.2µM*
CCCN1CNc2c(c(=O)[nH]c(=S)n2CCc2cc(C)cc(C)c2)C1	/	-6.4%	/	/	/	/
CCCCCCCCCCCCC/C=C/[C@@H](O)[C@H](CO)NC(=O)CCCCC	-13.3%	14.1%	/	?	/	i
COc1ccc(CNC(=O)CCc2c(C)nn(-c3ccc(N4CCCC4)nn3)c2C)c(OC)c1	-8.3%	7.1%	/	/	/	/
Cc1ccc2c(c1)c1c3n2CCN(C(=O)c2ccc(C(F)(F)F)cc2)C3CCC1 (centres undefined)	-15.7%	-3.2%	/	/	/	/
C[C@@H]1O[C@@H](O[C@H]2[C@H](O)[C@@H](O)[C@H](Oc3c(-c4ccc(O)c(O)c4)oc4cc(O)cc(O)c4c3=O)O[C@@H]2CO)[C@H](O)[C@H](O)[C@H]1O	/	6.4%	?	4.0%	/	/
O=C(O)c1ccc(CSc2nnnn2-c2ccc(F)cc2)cc1	-7.5%	/	/	17.2%	/	/
CCc1cc(=O)oc2cc(C)c(CN3CCCC(C)C3)c(O)c12 (centres undefined)	?	/	11.2µM*	14.1µM*	?	7.08µM*
CC(C)(C)OC(=O)CN1C(=O)NC(Cc2c[nH]c3ccccc23)C1=O (centres undefined)	-1.7%	/	/	4.1%	/	/
COc1ccc(C(=O)c2cc([N+](=O)[O-])ccc2N2CCN(C)CC2)cc1	1.6%	-1.2%	-10.3%	9.2%	1µM*	i
NC(=O)c1ccnc2c(O)cccc12	/	0.2%	14.1µM*	17.6%	/	/
CC1=C(C(=O)Nc2ccccc2)C(c2ccc[nH]2)n2ncnc2N1 (centres undefined)	-29.7%	/	1.58µM*	-39.0%	/	/
Cc1ccc(-c2nn(-c3ccccc3)cc2/C=N/NC(=O)CSc2nnc(C)n2-c2ccccc2)cc1	-4.8%	6.9%	-8.5%	-6.4%	-3.3%	-5.1%
COc1ccc(NC(=O)COC(=O)c2cc3c(s2)CCC3)cc1	/	14.1µM*	?	5.32µM*	/	/
Cc1cccc(C2c3[nH]c4ccccc4c3CCN2C(=O)c2ocnc2C)n1 (centres undefined)	-0.1%	-11.1%	-4.3%	4.7%	22.4µM*	-2.9%
Cc1ccc(C)c(N2CCN(C(=O)Cc3ccc(-n4c(=O)[nH]c5ccsc5c4=O)cc3)CC2)c1	-5.8%	0.0%	-10.4%	9.4%	0.7%	2.3%
CC1=NN(c2cccc(C(=O)O)c2)C(=O)/C1=C\C=C\c1ccco1	18.2%	-2.8%[56.1 µM]	3.16µM*	1.9%	9.1%	-0.5%
COc1ccc2nc(NNC(=O)c3cc(=O)c4ccccc4o3)sc2c1	-9.7%	/	-4.2%	-5.9%	31.6µM*	-8.7%
